Test systems include HCT-15 colon; HT29 colon; SNB-19 CNS; U251 CNS; PC-3 prostate; SK-MEL-5 melanoma; UACC-62 melanoma; SK-MEL-28 melanoma; SK-MEL-2 melanoma; EKVX NSCLC; SN12C renal; UO-31 renal; TK-10 renal; ACHN renal; CAKI-1 renal; A498 renal; CCRF-CEM leukemia; MOLT-4 leukemia; LOX IMVI melanoma; SNB-75 CNS.
Test in all cases: NCI-60 one-dose screen, 48 h (100 = growth as untreated, 0 = no growth, -100 = all killed)
Details in all cases: 10 µM unless noted

About 83,000 compounds went through this panel and 20% of them were active in at least one assay; those are over-represented in the sample as a whole.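 Compound tested at a single concentration for 48 hours in 96-well plates; a percent growth value below 10 was scored as active.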 A number with no mark means an inactive call. The source made the active and inactive calls.

For `Cc1ccc(-c2nc(/C=N/Nc3cc(C)nc4ccc(Cl)cc34)c(C)o2)cc1`, the growth was -67.5% (active) with HCT-15 colon; -77.9% (active) with HT29 colon; -44.7% (active) in the assay with SNB-19 CNS; -94.8% (active) in the assay on U251 CNS; 33.7% in the assay with PC-3 prostate; 49.6% with SK-MEL-5 melanoma. In addition, the growth was 31.7% with UACC-62 melanoma; -68.8% (active) in the assay with SK-MEL-28 melanoma; 95.1% with SK-MEL-2 melanoma; -41.2% (active) with EKVX NSCLC; -81.2% (active) with SN12C renal; -99.7% (active) in the assay on UO-31 renal. Moreover, the growth in the assay with TK-10 renal was -54.8% (active); with ACHN renal, -100% (active); with CAKI-1 renal, -63.6% (active); in the assay with A498 renal it was 67.6%; with CCRF-CEM leukemia, -51.3% (active); with MOLT-4 leukemia, -31.3% (active).

For `CCCCCCNC(=O)Oc1ccc(/C(=C(\C)c2ccccc2)c2ccc(OCCN(CC)CC)cc2)cc1`, the growth was 4.48% (active) in the assay on HCT-15 colon; -16.1% (active) with HT29 colon; 63.6% in the assay on SNB-19 CNS; 38.2% in the assay on U251 CNS; 45.4% in the assay on PC-3 prostate; 41.9% in the assay on SK-MEL-5 melanoma. The growth in the assay with UACC-62 melanoma is 18.4%; in the assay on LOX IMVI melanoma, 67.8%; with SK-MEL-28 melanoma, 61.1%; in the assay with SK-MEL-2 melanoma it was 86.6%; with SN12C renal it was 73%; in the assay on UO-31 renal, 28.8%. For the same molecule, the growth is 76.1% in the assay with TK-10 renal; 88.1% with ACHN renal; 77% in the assay with CAKI-1 renal; 81.7% in the assay on A498 renal; 40.5% in the assay on CCRF-CEM leukemia; 20.3% in the assay on MOLT-4 leukemia.

Turning to `CCCCCCCCCCCCNC(=O)[C@H]1CSC(c2ccc(OC)c(F)c2)N1` (stereo not given in full), the growth with HCT-15 colon was -82.3% (active); in the assay on HT29 colon, -83.1% (active); with SNB-19 CNS it was -92.6% (active); in the assay with U251 CNS, -93.4% (active); with PC-3 prostate, -93.8% (active); with SK-MEL-5 melanoma, -98.1% (active). Besides, the growth with UACC-62 melanoma was -95% (active); in the assay with LOX IMVI melanoma it was -89.6% (active); in the assay with SK-MEL-28 melanoma it was -92.6% (active); with SK-MEL-2 melanoma, -93.7% (active); with EKVX NSCLC it was -87.4% (active); in the assay with SN12C renal, -93% (active). Besides, the growth was -96.3% (active) in the assay with TK-10 renal; -100% (active) in the assay with ACHN renal; -97.8% (active) in the assay on CAKI-1 renal; -96.3% (active) with A498 renal; -42.5% (active) with CCRF-CEM leukemia; -66.9% (active) in the assay on MOLT-4 leukemia.

On to `COc1ccc(-c2cn3c(ccc4ccccc43)n2)cc1`, for which the growth is 92.4% in the assay on HCT-15 colon; 108% in the assay with HT29 colon; 99.3% with SNB-19 CNS; 105% with U251 CNS; 89.2% in the assay with PC-3 prostate; 78% in the assay on SK-MEL-5 melanoma. Also, the growth in the assay with UACC-62 melanoma is 85.3%; in the assay on SK-MEL-28 melanoma it was 117%; in the assay on SK-MEL-2 melanoma it was 109%; in the assay on EKVX NSCLC it was 72.1%; in the assay on SN12C renal, 89.9%; in the assay with UO-31 renal, 56.1%. The growth in the assay with TK-10 renal is 126%; in the assay on ACHN renal, 81.3%; with CAKI-1 renal it was 92.7%; in the assay with A498 renal, 116%; in the assay with CCRF-CEM leukemia, 99.2%; in the assay with MOLT-4 leukemia, 113%.

For `CC(=O)O[C@H]1CC[C@]2(C)[C@H]3CC[C@@H]4[C@H]5[C@H](C(C)C)CC[C@]5(C(=O)OCC(CO)(CO)N=C(N)N)CC[C@@]4(C)[C@]3(C)CC[C@H]2C1(C)C`, the growth with HCT-15 colon was 10.4%; in the assay on HT29 colon, -69% (active); in the assay with SNB-19 CNS, 58.5%; in the assay on U251 CNS, -96.4% (active); in the assay on PC-3 prostate it was 41.2%; in the assay with SK-MEL-5 melanoma, 81.2%. Moreover, the growth in the assay on UACC-62 melanoma was 86.8%; in the assay with LOX IMVI melanoma, -48.8% (active); in the assay on SK-MEL-28 melanoma it was 84.9%; in the assay with SK-MEL-2 melanoma, 102%; with EKVX NSCLC it was 88.7%; in the assay on SN12C renal it was 13.7%. The growth is 55.1% with UO-31 renal; 88% in the assay with TK-10 renal; 83.4% with ACHN renal; 81.1% in the assay with CAKI-1 renal; 113% in the assay on A498 renal; 11.3% with CCRF-CEM leukemia. In the assay with MOLT-4 leukemia, the growth was 0.198% (active).

`COc1ccc(S(=O)(=O)NCCNc2nccc(-c3c(-c4cccc([N+](=O)[O-])c4)nc4sccn34)n2)cc1`: the growth with HCT-15 colon was 77.5%; with HT29 colon, 74.8%; with SNB-19 CNS, 91.6%; in the assay with U251 CNS, 91.1%; in the assay on PC-3 prostate, 64.6%; with SK-MEL-5 melanoma it was 63.6%. The growth in the assay with UACC-62 melanoma was 84%; in the assay on LOX IMVI melanoma it was 88.6%; with SK-MEL-28 melanoma, 107%; with SK-MEL-2 melanoma it was 100%; in the assay on SN12C renal, 70.3%; with UO-31 renal, 49.3%. The growth with TK-10 renal is 108%; in the assay on ACHN renal, 62.4%; in the assay with CAKI-1 renal it was 68.1%; with A498 renal, 63.7%; with CCRF-CEM leukemia it was 75.2%; with MOLT-4 leukemia, 60.7%.

For the molecule `COc1ccc(-c2cc(-c3ccc(N(C)C)cc3)nc(NC(=O)c3ccncc3)n2)cc1`, the growth with HCT-15 colon is 90.4%; in the assay on HT29 colon it was 106%; in the assay with SNB-19 CNS it was 90.2%; in the assay on U251 CNS it was 98%; with PC-3 prostate, 83.5%; in the assay with SK-MEL-5 melanoma, 89.2%. For the same molecule, the growth was 101% in the assay on UACC-62 melanoma; 91.7% in the assay with LOX IMVI melanoma; 108% in the assay with SK-MEL-28 melanoma; 116% in the assay on SK-MEL-2 melanoma; 99.8% with EKVX NSCLC; 104% in the assay on SN12C renal. Besides, the growth in the assay with UO-31 renal is 72.1%; with TK-10 renal it was 105%; in the assay on ACHN renal it was 98.7%; in the assay on CAKI-1 renal, 95%; with A498 renal, 76.5%; with CCRF-CEM leukemia, 96.8%. The growth with MOLT-4 leukemia was 111%.

For the molecule `O=S(=O)(NCCCNc1cc(-c2cn(-c3ccccc3)nc2-c2ccccc2)ccn1)c1ccc(C(F)(F)F)cc1`, the growth with HCT-15 colon is 41%; in the assay on SNB-75 CNS, 58.6%; with SNB-19 CNS it was 66.9%; in the assay with U251 CNS it was 44.4%; with PC-3 prostate, 17.6%; in the assay on SK-MEL-5 melanoma, 36.8%. Besides, the growth is 69.8% in the assay on UACC-62 melanoma; 54% with LOX IMVI melanoma; 79% in the assay with SK-MEL-2 melanoma; 46.4% in the assay on EKVX NSCLC; 63% in the assay with SN12C renal; 40.4% in the assay on UO-31 renal. Further, the growth is 72.3% with TK-10 renal; 52.4% in the assay with CAKI-1 renal; 70.6% in the assay on A498 renal; 50.2% in the assay on CCRF-CEM leukemia; 29.4% with MOLT-4 leukemia.

The values above are taken from PubChem BioAssay (NCI).
